In PubChem BioAssay AID765 (NMMLSC, 2007):
The source made the active and inactive calls. No stated cut-off is given here; in the data, active means inhibition above about 31%; inactive means the rest.

Target: N-formyl peptide receptor 2 (Homo sapiens) (UniProt P25090)
Assay: FPRL1 fluorescent ligand binding inhibitors, cell-based, flow cytometry, single concentration (AID 765)
Conditions: FPRL1-expressing cells, stronger effect = higher value; at 5.1 µM unless noted

Chain of N-formyl peptide receptor 2 (Homo sapiens) (P25090 whole entry, looked up): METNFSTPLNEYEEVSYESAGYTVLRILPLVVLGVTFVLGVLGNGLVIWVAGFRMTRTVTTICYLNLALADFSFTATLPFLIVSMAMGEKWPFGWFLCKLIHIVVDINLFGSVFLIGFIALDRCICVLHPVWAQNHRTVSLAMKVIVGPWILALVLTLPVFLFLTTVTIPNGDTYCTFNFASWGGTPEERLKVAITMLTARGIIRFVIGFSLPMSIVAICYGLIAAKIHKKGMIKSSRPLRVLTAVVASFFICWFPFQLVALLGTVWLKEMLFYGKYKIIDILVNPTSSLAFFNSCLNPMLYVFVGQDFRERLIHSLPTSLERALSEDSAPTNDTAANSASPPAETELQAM

inhibition, inactive:
COc1ccccc1N1CCN(c2nc(-c3ccc(F)cc3)cc(C(F)(F)F)n2)CC1 -8.4%
COc1ccc(-c2cn3cccnc3n2)cc1NC(=O)c1ccc(Br)cc1 -12.5% [at 5.3 µM]
CCOC(=O)N1CCN(c2nc(-c3ccc(C)cc3)cc(C(F)F)n2)CC1 1% [at 5.9 µM]
Cc1ccc(-c2cc(C(F)F)nc(N3CCN(c4cccc(Cl)c4)CC3)n2)cc1 -3.5% [at 5.4 µM]
COc1ccc(-c2cn3cccnc3n2)cc1NC(=O)c1ccc(OC)c(OC)c1 -6% [at 5.5 µM]
O=C(c1ccccc1)N1CCN(c2nc(-c3ccccc3)c3cc([N+](=O)[O-])ccc3n2)CC1 18.8%
COc1ccc(-c2cc(C(F)(F)F)nc(N3CCN(c4ccccc4)CC3)n2)cc1OC -5% [at 5 µM]
COc1ccc(-c2cn3cccnc3n2)cc1NC(=O)c1c(-c2ccccc2Cl)noc1C 13.3% [at 4.8 µM]
COc1ccc(-c2cn3cccnc3n2)cc1NC(=O)c1ccccc1Cl 19% [at 5.9 µM]
Cc1ccc2nc(N3CCN(C(=O)CCC(=O)O)CC3)nc(-c3ccccc3)c2c1 6.9% [at 5.5 µM]
CC(C)(C)OC(=O)N1CCN(c2nc(-c3ccccc3Cl)c3cc(Br)ccc3n2)CC1 -9.1% [at 4.4 µM]
COc1ccc(-c2cn3cccnc3n2)cc1NC(=O)c1ccccc1F 0.8% [at 6.1 µM]
COc1ccc(-c2cn3cccnc3n2)cc1NC(=O)CCCc1ccccc1 -8.7% [at 5.8 µM]
O=C(C1CCCCC1)N1CCN(c2nc(-c3ccccc3Cl)c3cc(Br)ccc3n2)CC1 -6.3% [at 4.3 µM]
FC(F)(F)c1cc(-c2cccs2)nc(N2CCN(Cc3ccccc3)CC2)n1 12.5% [at 5.5 µM]
O=C(O)/C=C\C(=O)N1CCN(c2nc(-c3ccccc3)c3cc(Br)ccc3n2)CC1 15.8% [at 4.8 µM]
Clc1ccccc1-c1nc(N2CCN(c3ccccc3)CC2)nc2ccc(Br)cc12 -7.9% [at 4.6 µM]
COc1ccc(C2CC(=O)c3cnc(N4CCN(Cc5ccc6c(c5)OCO6)CC4)nc3C2)cc1 (configuration not stated) 8% [at 4.7 µM]
FC(F)(F)c1cc(-c2ccccc2)nc(N2CCN(c3ccccc3)CC2)n1 -10.6% [at 5.8 µM]
CCOC(=O)N1CCN(c2nc(-c3ccccc3)c3cc(C)ccc3n2)CC1 3.4% [at 5.9 µM]
Clc1cccc(-c2nc(N3CCN(c4ccccn4)CC3)nc3c2COc2ccccc2-3)c1 -0.8% [at 4.9 µM]
COc1ccc(-c2cn3cccnc3n2)cc1NC(=O)c1cc(Br)ccc1Cl 4.3% [at 4.9 µM]
Cc1ccccc1N1CCN(c2nc(-c3ccccc3)c3cc(Br)ccc3n2)CC1 0.2% [at 4.8 µM]
CCOC(=O)N1CCN(c2nc(-c3ccccc3Cl)c3cc(Br)ccc3n2)CC1 -4.5% [at 4.7 µM]
CC1CCc2nc(N3CCN(Cc4ccccc4)CC3)nc(C(F)(F)F)c2C1 (configuration not stated) -10.7% [at 5.7 µM]
CC(N)C(=O)N1CCN(c2nc(-c3ccccc3)c3cc([N+](=O)[O-])ccc3n2)CC1 (configuration not stated) 3.9% [at 5.5 µM]
COc1cccc(C(=O)Nc2cc(-c3cn4cccnc4n3)ccc2OC)c1 12.2% [at 5.9 µM]
COc1ccc(-c2cn3cccnc3n2)cc1NC(=O)C(C)Oc1ccccc1 (configuration not stated) -8.6% [at 5.7 µM]
COc1ccc(C2CC(=O)c3cnc(N4CCN(Cc5ccc6c(c5)OCO6)CC4)nc3C2)cc1OC (configuration not stated) 11.9% [at 4.4 µM]
CCC(CC)C(=O)Nc1cc(-c2cn3cccnc3n2)ccc1OC 11.5% [at 6.6 µM]
CC(=O)N1CCN(c2nc(-c3ccccc3)c3cc(C)ccc3n2)CC1 5.6% [at 6.4 µM]
Fc1ccc(-c2cc(C(F)(F)F)nc(N3CCN(c4cccc(Cl)c4)CC3)n2)cc1 19.5%
COc1ccccc1-c1cc(C(F)(F)F)nc(N2CCN(c3ccc(F)cc3)CC2)n1 -8.8%
COc1ccc(-c2cn3cccnc3n2)cc1NC(=O)C1CCCCC1 1.2% [at 6.3 µM]
COc1ccc(-c2cc(C(F)(F)F)nc(N3CCN(C)CC3)n2)cc1 -15.1% [at 6.3 µM]

inhibition, active:
COc1ccc(-c2cn3cccnc3n2)cc1NC(=O)C1CCCC1 34.6% [at 6.6 µM]
COc1ccc(-c2cc(C(F)(F)F)nc(N3CCN(Cc4ccccc4)CC3)n2)cc1OC 69.2% [at 4.9 µM]
